Among the data in ChEMBL document CHEMBL4513135, “CO-ADD screening of IQOG CSIS (Spain) compounds” are Inhibition values, retold here.

“And” between values parts separate entries of the source, which are not always exact repeats. Identical values can stand only once. Potency and affinity values are given separately.

The test system of test [1] is Staphylococcus aureus. The conditions noted are these: Concentration 32 ug.mL-1; ASSAY_TEST Inhibition of Bacterial Growth; detection method Absorption (OD600); MEDIA CAMHB; plate type 384well; NBS; CORNING #3640; time 18 hr.
Test [2] concerns Escherichia coli. To be noted: Concentration 32 ug.mL-1, ASSAY_TEST Inhibition of Bacterial Growth, detection method Absorption (OD600), MEDIA CAMHB, plate type 384well, NBS, CORNING #3640, time 18 hr.

In general, Inhibition refers to the relative decrease from the control value, in per cent. Regarding `COc1ccc(C2c3c(ccc4ccccc34)OC(=NBr)C2(Br)C#N)cc1OC` (configuration not stated), the results for the Inhibition in test [1] and in test [2] were 13.88% and -20.35%, respectively.

Consider `CC(=O)Nc1n[nH]c2nc(N)c(C#N)c(-c3ccccc3)c12`, for which the Inhibition is on record as 38.27% in test [1] and 1.16% in test [2].

As to `C/C(=N\NC(=O)c1cc2ccccc2n1Cc1ccccc1)C1CC1`, the values for the Inhibition in test [1] and in test [2] were 7.87% and 7.24%, respectively.

As to `N#Cc1cc(C#N)c(N2CCC(O)CC2)nc1N`, the Inhibition is 5.78% in test [1] and -26.11% in test [2].

Consider `C=C1CN(C)c2c(C#N)cc(C#N)c(=S)n21`, for which the Inhibition is reported as 18.51% in test [1] and -1.72% in test [2].

Turning to `Cl.ClCCCCCN1CCCCC1`, the Inhibition is listed as 7.58% in test [1] and 1.26% in test [2].

`C=CCNCc1cc2cc(OCCCC3CCN(Cc4ccccc4)CC3)ccc2[nH]1.O.O=C(O)C(=O)O.O=C(O)C(=O)O`: the Inhibition was 13.83% in test [1] and -23.08% in test [2].

Turning to `O=C(Cc1c[nH]c2ccccc12)NNCCc1ccccc1`, the values for the Inhibition in test [1] and in test [2] were 4.22% and 5.19%, respectively.

On to `O=C(NNCc1c[nH]c2ccccc12)c1cccc2ccccc12`, for which the Inhibition in test [1] is -2.49%; in test [2], 3.58%.

For the molecule `CC#CCN.Cl`, the Inhibition came out at 31.78% in test [1] and 20.2% in test [2].

For `Cc1nn(-c2ccccc2)c2nc(C)n3nc(-c4ccccc4)nc3c12`, the Inhibition in test [1] was found to be 16.28%; in test [2], 8.31%.

Take `COc1cccc(C2C(C#N)=C(N)Oc3c2ccc2ccccc32)c1` (configuration not stated): the Inhibition in test [1] is listed as 23.52%; in test [2], -8.01%.

In the case of `N#Cc1c(-c2cccc([N+](=O)[O-])c2)c2ccc3ccccc3c2oc1=O`, in test [2] (32 ug/mL), the Inhibition is -5.38% and -17.97% and -15.63%.

Turning to `Cc1ccc(C2c3c(Cl)nnnc3Oc3ccc4ccccc4c32)cc1` (configuration not stated), the figures for the Inhibition in test [1] and in test [2] were 36.97% and 16.16%, respectively.

Take `Nc1c2c(nc3c1CC(c1c(Cl)cccc1Cl)C(=O)N3)CCCC2` (configuration not stated): the figures for the Inhibition in test [1] and in test [2] were 22.21% and 31.42%, respectively.

In the case of `COc1cccc(C=C2N=C(c3ccccc3)OC2=O)c1OC(C)=O`, the Inhibition in test [1] stood at 5.66%; in test [2], 4.51%.

On to `Br.C#CCNCc1ccccc1`, for which the Inhibition stood at 25.93% in test [1] and 20.8% in test [2].

With `O=Cc1ccc(OCCO[N+](=O)[O-])cc1`, the Inhibition in test [1] worked out at 6.78%; in test [2], 18.31%.

Take `C#CCN(C)c1nc(N)c(C#N)cc1C#N`: the Inhibition in test [2] (32 ug/mL) is -6.57% and -4.54%.

Consider `N#Cc1c(Cl)nc(Cl)c(C#N)c1-c1ccccc1`, for which the Inhibition in test [1] is 37.97%; in test [2], -3.96%.

For the molecule `CCOC(=O)c1cc2cc(OCc3ccccc3)ccc2[nH]1`, the values for the Inhibition in test [1] and in test [2] were 7.82% and 5.9%, respectively.

Regarding `COc1cccc(C2c3c(ccc4ccccc34)OC(=N)C2(Br)C#N)c1` (configuration not stated), the Inhibition in test [2] (32 ug/mL) was -22.74% and -4.85%.

As for `Cn1cc(C=O)c2ccccc21`, the Inhibition in test [1] is -0.04%; in test [2], -4.32%.

As to `Cn1ccnc1C1C(C#N)=C(N)Oc2c1ccc1cccnc21` (configuration not stated), the values for the Inhibition in test [1] and in test [2] were 12.96% and -14.85%, respectively.

In the case of `COc1ccc(C=C2N=C(c3ccccc3)OC2=O)cc1`, the Inhibition in test [1] came to 12.56%; in test [2] it was 14.02%.

`O=C1OC(c2ccccc2)=NC1=Cc1ccc(Cl)cc1`: the values for the Inhibition in test [1] and in test [2] were 14.11% and 10.9%, respectively.

With `O=Cc1c(-c2ccc(Br)cc2)nc2ccccn12`, the Inhibition is reported as 3.95% in test [1] and 9.28% in test [2].

For `O=C1NC(=S)N/C1=C\c1ccccc1`, the Inhibition in test [1] was 13.95%; in test [2] it was 8.87%.

As to `CCOc1nc(N)c(C#N)c(-c2ccccc2)c1C#N`, the Inhibition in test [1] is given as 44.16%; in test [2], -9.76%.

Consider `C/C(Cc1ccccc1)=N\NC(=O)c1c[nH]c2ccccc12`, for which the Inhibition amounted to 5.98% in test [1] and 14.48% in test [2].

`C#CCn1c(N)c(C#N)c2cc(O)ccc21`: the Inhibition is on record as 28.27% in test [1] and -2.03% in test [2].

Consider `Cl.N#Cc1c(Cl)nc(N)nc1NCCO`, for which the figures for the Inhibition in test [1] and in test [2] were -0.92% and -1.11%, respectively.

Consider `CC(=O)C(=Cc1ccccc1)C(=O)O[C@H]1C[C@H](C)CC[C@H]1C(C)C`, for which the Inhibition in test [1] is on record as 27.78%; in test [2], 14.92%.

Turning to `CNC(=O)c1c(Cl)c2cc(OCc3ccccc3)ccc2n1C`, the results for the Inhibition in test [1] and in test [2] were 21.87% and -12.2%, respectively.

In the case of `N#CC1=C(Cl)Oc2c(ccc3ccccc23)C1c1cccc([N+](=O)[O-])c1` (configuration not stated), the Inhibition is recorded as 9.83% in test [1] and -16.88% in test [2].

Take `CC(=O)NC=C1C(=O)OC(C)(C)OC1=O`: the Inhibition in test [1] is recorded as 14.96%; in test [2] it was 11.61%.

In the case of `N#CC1=C(N)Oc2c(ccc3ccccc23)C1c1cccc([N+](=O)[O-])c1` (configuration not stated), the Inhibition is on record as 17.39% in test [1] and -10.4% in test [2].

For `COc1cccc(-c2c(C#N)c(=O)oc3c2ccc2ccccc23)c1`, the Inhibition came out at 13.24% in test [1] and 14.42% in test [2].

`COC1=C(C#N)C(c2ccccc2)C(C=O)=C(Cl)N1` (configuration not stated): the Inhibition in test [1] is given as 40.42%; in test [2], -6.81%.

For `COc1ccc(C2C(C#N)=C(N)Oc3c2ccc2ccccc32)cc1OC` (configuration not stated), the Inhibition in test [2] was -16.13%.

In the case of `CC(=O)NCCc1ccccc1`, the Inhibition in test [1] was 12.71%; in test [2], 11.94%.

As for `CCOC(=O)C1=C(C)Oc2nc3c(c(N)c2C1c1ccc(O)c(OC)c1)CCC3` (configuration not stated), the Inhibition was -3.09% in test [1] and -6.01% in test [2].

Take `C=C1CN(C)c2ncc(C#N)c(=N)n21`: the Inhibition in test [1] was 2.81%; in test [2], -21.82%.
